# In ChEMBL document CHEMBL2218924, “A broad activity screen in support of a chemogenomic map for kinase signalling research and drug discovery” (Biochem J, 2013):
# Target: cAMP-dependent protein kinase catalytic subunit alpha (Homo sapiens) (UniProt P17612)
# Details: at 10 µM
row,SMILES,residual activity [%]
1,CO[C@H]1C[C@@H]2CC[C@@H](C)[C@@](O)(O2)C(=O)C(=O)N2CCCC[C@H]2C(=O)O[C@H]([C@H](C)C[C@@H]2CC[C@@H](O)[C@H](OC)C2)CC(=O)[C@H](C)/C=C(\C)[C@@H](O)[C@@H](OC)C(=O)[C@H](C)C[C@H](C)/C=C/C=C/C=C/1C,141
2,Cc1cc(Nc2nc(-c3ccccc3)nc3ccccc23)n[nH]1,70
3,c1ccc(-c2n[nH]cc2-c2ccnc3ccccc23)nc1,93
4,O=C(O)c1ccc2c3c1cccc3c(=O)n1c3ccccc3nc21,89
5,O=c1cc(-c2cccc3c2Sc2ccccc2S3)oc(N2CCOCC2)c1,104
6,CO[C@@H]1[C@H](N(C)C(=O)c2ccccc2)C[C@H]2O[C@]1(C)n1c3ccccc3c3c4c(c5c6ccccc6n2c5c31)C(=O)NC4,10
7,Cc1cc2ncc(-c3ccccc3)nc2cc1C,75
8,Cc1cncc2cccc(S(=O)(=O)N3CCCN(C(=O)CN)C[C@H]3C)c12,59
9,CC(=O)c1ccc(N2CCOCC2)cc1O,96
10,O=C1NC(=O)/C(=C/c2ccc3c(c2)OC(F)(F)O3)S1,74
11,CCN(CC)C(=O)c1ccc(Nc2nc(OCC3CCCCC3)c3nc[nH]c3n2)cc1,52
12,Cn1nc2c3c(cccc31)C(=O)c1ccccc1-2,90
13,O=C1Nc2ccccc2/C1=C1/Nc2ccccc2/C1=N\OCCC(O)CO (stereo not given),38
14,O=[N+]([O-])c1ccc(-c2nc(-c3ccc(F)cc3)c(-c3ccncc3)[nH]2)cc1,82
15,N#CC(C#N)=C(N)/C(C#N)=C/c1ccc(O)cc1,63
16,Ic1cccc(CSc2nnc(-c3ccncc3)o2)c1,79
17,Cc1ccc(NC2=CC(=O)c3sc(C)nc3C2=O)cc1,106
18,CCOc1cc2ncnc(Nc3cccc(Br)c3)c2cc1OCC,86
19,COc1cc2ncnc(Nc3ccc(NC(=O)c4ccccc4)cc3)c2cc1OC,85
20,Cc1cccc(-c2[nH]c(C(C)(C)C)nc2-c2ccc3c(c2)OCO3)n1,91
21,COc1cccc(-c2cc(=O)c3ccccc3o2)c1N,95
22,CN(C)CCCn1cc(C2=C(c3c[nH]c4ccccc34)C(=O)NC2=O)c2ccccc21,20
23,O=Nc1c(-c2c(O)[nH]c3ccccc23)[nH]c2ccccc12,54
24,COc1cc2ncc(-c3ccccc3)nc2cc1OC,74
25,COc1ccc(C(=O)Nc2sc3c(c2C(N)=O)CCCC3)cc1OC,95
26,C[C@@H](N)[C@H]1CC[C@H](C(=O)Nc2ccncc2)CC1,80
27,Cn1cc(/C=C2\C(=O)Nc3ccc(S(N)(=O)=O)cc32)c2ccccc21,57
28,O=c1c2ccccc2[nH]c(=S)n1CCN1CCC(=C(c2ccc(F)cc2)c2ccc(F)cc2)CC1,114
29,c1ccc2c(-c3ccncc3)c[nH]c2c1,50
30,NC(=O)c1ccc2[nH]c(-c3ccc(Oc4ccc(Cl)cc4)cc3)nc2c1,129
